Rows were chosen to be rich in hits. Some 5.4% of all compounds tested hit in one or more screens of this group.
JMJD2C inh = human JMJD2C demethylase inhibition | inhibition, % at 2.35 µM | 330,000 compounds, 0.069% hits | GST-JMJD2C(1-420) H3K9me3 demethylation, DELFIA europium | Q9H3R0;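 active means more than half of a compound's replicate wells show inhibition beyond 50%, single wells judged on their own value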;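 further: signal counts dimethyl H3K9 product captured on neutravidin plate; 0% = median of DMSO wells and 100% = 0.3 times that DMSO median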
beta cell repl = induces beta-cell replication in MIN6 cells | 330,000 compounds, 0.29% hits | MIN6 cells proliferation, ATPlite luminescence, 48 h; cells starved in 0.2% serum; 100% = growth in 10% serum | AID 2380 | proliferation, % at 10 µM;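 active means compounds whose signal lies at least 3.5 SD above the mean of all wells on their plate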;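 further: 0% = DMSO-treated cells in low-serum medium and 100% = 10% serum control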
ALR H2O2 inh = blocks human ALR sulfhydryl oxidase activity. 290,000 compounds, 3.8% hits. P55789. inhibition, % (concentration not given with the values). purified ALR, DTT oxidation, H2O2 HRP-luminol luminescence;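 active means mean replicate inhibition above about 79%, with every replicate also reaching it, limit read from the data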
Target sequence (P55789 whole entry, looked up): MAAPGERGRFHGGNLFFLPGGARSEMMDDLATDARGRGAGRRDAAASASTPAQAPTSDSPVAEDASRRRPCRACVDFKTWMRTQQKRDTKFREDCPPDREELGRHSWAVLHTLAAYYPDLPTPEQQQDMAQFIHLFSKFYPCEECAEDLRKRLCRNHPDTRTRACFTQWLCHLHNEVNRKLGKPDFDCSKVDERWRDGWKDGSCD
Granule exo inh = blocks lytic granule exocytosis. TALL-104 LAMP-1 surface exposure, flow cytometry; cells stimulated with thapsigargin and PMA. inhibition, % at 10 µM. 360,000 compounds, 0.66% hits;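 active means inhibition above about 55%, limit read from the data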
SMARCA2 activ = activators of SMARCA2 function | MG213 cells, MMTV-luciferase reporter, dexamethasone, overnight | activation, % at 9.1 µM | 370,000 compounds, 1% hits | AID 652017; in the data active means activation above about 7.8%;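 further: 0% = vehicle wells and 100% = reference activator wells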
PfM18AAP inh = blocks P. falciparum M18 aspartyl aminopeptidase | inhibition, % at 7.35 µM | recombinant PfM18AAP, H-Glu-NHMec fluorogenic cleavage | 290,000 compounds, 1.2% hits | AID 1822;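 active means inhibition above the campaign mean inhibition over all tested compounds plus 3 SD, cut at about 28% in these data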;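 further: 0% = plate median of test compound wells and 100% = 2 mM ZnCl2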
* hit, by the source's call; nt = no result shown; ! = not confirmed by another sample.

SMILES	JMJD2C inh	beta cell repl	ALR H2O2 inh	Granule exo inh	SMARCA2 activ	PfM18AAP inh
Oc1ccc(N2CCN(C(c3cccnc3)c3nnnn3Cc3ccccc3)CC2)cc1 (configuration not stated)	-1	-3	99*	10	-4	16
COc1cc(OC)cc(C(=O)NC(=S)NNC(=O)Cc2cccs2)c1	8	-4	99*	6	-5	24
CCN(c1ccc(NC(=O)c2cccc(S(=O)(=O)N3CCN(C)CC3)c2)cc1)C(C)C	3	-3	99*	-2	-1	5
COc1cc(/C=N/O)cc(Br)c1OC	-11	0	90*	-3	0	2
CC1(C)CCc2cc(-c3ccnc(=S)[nH]3)ccc2O1	-24	-4	100*	-4	7	0
O=C(Nc1ncc([N+](=O)[O-])s1)c1cccs1	7	-3	97*!	5	-3	-4
CCOC(=O)c1[nH]c2ccccc2c1NC(=S)Nc1ccccc1	11	3	98*	1	5	1
CC(C)CCc1c(O)nc(SCC(C)C)[nH]c1=O	6	-2	89*	2	-4	-5
CC(C)=NNc1ncnc2nc[nH]c12	nt	nt	nt	32	4	nt
Cc1noc(C)c1S(=O)(=O)NC(=O)C1(C)CCN1C(=O)Cc1ccc(-c2ccccc2)cc1 (configuration not stated)	nt	nt	nt	4	4	nt
Cc1cc(Br)cc2c1NC(=O)C2(c1c(C)n(C)n(-c2ccccc2)c1=O)c1c(C)n(C)n(-c2ccccc2)c1=O	-23	-2	2	3	-9	0
CN(C)c1cccc(C(=O)NCc2ccccc2)c1	-2	0	96*	5	-1	6
CCCCn1c(-c2cccnc2)n[nH]c1=S	14	-1	-1	5	-3	30*
O=C(Cc1cccs1)N1CCN=C1SCc1ccccc1F	-24	1	99*	0	-2	3
Nc1nncn1C(=O)c1c(Cl)cccc1Cl	5	-1	-5	0	-1	-1
O=[N+]([O-])c1ccccc1-c1ccc(/C=N/n2cnnc2)o1	0	0	nt	0	-3	27
COC(=O)c1cc2c(c3c4cc(C)ccc4n(S(=O)(=O)c4ccc(OC)cc4)c13)C(=O)N(C)C2	nt	nt	nt	nt	-4	nt
O=C(Nc1ccc2[nH]c(=S)sc2c1)c1ccccc1	1	-3	99*	-1	0	3
COC(=O)c1cc2c(c3c4ccccc4n(S(=O)(=O)c4cccc(C)c4)c13)C(=O)N(Cc1ccccc1OC)C2	nt	nt	nt	nt	-2	nt
Cc1cc(C(=O)C(=O)O)c(C)n1-c1ccc(Cl)c(Cl)c1	-1	-3	95*	-2	-3	-4
CC(=O)Nc1ccc(N2C(=O)CSC2c2ccc(F)cc2)cc1 (configuration not stated)	-4	-2	99*	-2	-2	2
COc1ccc(CN2C(=O)CN(S(C)(=O)=O)CC2(C)C(=O)NC(C)C)cc1 (configuration not stated)	nt	nt	nt	2	0	nt
COc1cc(-c2nc(C(=O)NCC3CCCO3)cc3c2[nH]c2ccccc23)cc(OC)c1OC (configuration not stated)	-14	-3	99*	0	1	6
Cc1ccc(CN2CCCCC(NC(=O)c3c(F)cccc3F)C2=O)cc1 (configuration not stated)	nt	nt	nt	nt	-2	nt
COc1ccc(-c2nc(CSCC(=O)NCCC3=CCCCC3)c(C)o2)cc1OC	2	2	100*	1	-7	9
SMILES	JMJD2C inh	beta cell repl	ALR H2O2 inh	Granule exo inh	SMARCA2 activ	PfM18AAP inh
C[C@H]1COc2c3ccc(I)cc3nn21	nt	nt	nt	nt	1	nt
C[C@@H]1N[C@H]2N(C1=O)c1ccccc1[C@@]21C[C@@H]2C(=O)N[C@](C)(O1)c1nc3ccccc3c(=O)n12	nt	nt	nt	nt	-1	nt
COc1cc(/C=C/C(=O)O)ccc1O	2	0	87*	-5	-2	nt
CCOC(=O)c1cc(C(=O)c2cc(Br)ccc2O)coc1=N	-13	0	35	0	-1	-3
O=C(CSc1nnc(CNC(=O)c2c(F)cccc2Cl)o1)Nc1ccc2c(c1)OCO2	-4	-3	97*	10	-5	-1
CN(C)c1ccc(Nc2nc(N)c([N+](=O)[O-])c(N3CCOCC3)n2)cc1	-6	-3	99*	6	2	-9
Cc1cc(=O)n2[nH]cc(C(=O)O)c2n1	10	2	-11	1	3	29*
COc1ccc(NC(=O)CSc2nc3ccccc3c(=O)n2Cc2cccs2)c(OC)c1	21	0	nt	nt	nt	4
COc1cc(-c2cc(=O)c3ccccc3o2)ccc1O	0	3	99*	-5	5	8
COc1ccc(CNC(=O)CSc2nc3ccc(N)cc3s2)cc1	-5	-1	98*	0	-3	2
CN(C)c1ncnc2c1ncn2C1OC(CO)C(O)C1O (configuration not stated)	2	-3	4	-2	-2	-1
C/C(Cn1cnc([N+](=O)[O-])n1)=N\NC(=O)c1ccc(F)cc1	19	-1	nt	1	-2	1
CCN(CC)C(=O)CC[C@H]1CC[C@]2(CCCN(S(C)(=O)=O)C2)O1	nt	nt	nt	nt	1	nt
Cc1cc(=O)[nH]c(SCC(=O)N2CCCc3ccccc32)n1	-6	3	-32	-2	-2	-6
CCOC(=O)/C=C/C(=O)OCC(=O)Nc1ccc(C)cc1	-33	1	11	-3	1	2
Cn1cc(Cl)c(C(=O)Nc2nc3ccc([N+](=O)[O-])cc3s2)n1	-4	0	-4	0	2	30*
O=C(NCCc1c[nH]c2ccccc12)OCc1cn(Cc2cccc(Cl)c2)nn1	nt	nt	nt	nt	-1	nt
Cc1cnc(NC(=O)CSc2nnc(-c3ccccc3)o2)s1	-5	-6	66	-5	3	3
Cc1cccc(Sc2c([N+](=O)[O-])ncn2C)c1	-5	-2	98*	-6	2	0
COC(=O)C1=CN(c2cccc(OCc3ccccc3)c2)C(N)=C(C#N)C1c1cccc(OC)c1OC (configuration not stated)	nt	nt	nt	4	2	nt
O=C(Cc1ccc(Cl)cc1)Nc1ccc(Br)cn1	-10	-4	-1	-4	2	2
COc1ccc(N=C2S/C(=C\c3ccc(Cl)c([N+](=O)[O-])c3)C(=O)N2CCN(C)C)cc1	-16	-6	nt	73*	-7	4
O=C1C=C(c2c(O)ccc3ccccc23)c2ccccc2C1=O	nt	nt	nt	104*	-12	nt
O=C(O)Cc1ccc(C(=O)c2ccccc2)s1	-6	-1	-6	0	-2	-11

Assay outcomes from PubChem BioAssay.
